The results in this text go back to the supplement of paper PMC6555819.

For the test, the system named is VDR:RXRa (NR concentration 270 nM, RXRa partner concentration 90 nM). The test is described as follows: PBM binding z-score (relative to random genomic background probes); higher = stronger binding; sequences stand for … in GC…GCGATTGACAGCGTAGAATGAAGG
The method, then:
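Protein-binding microarray (Agilent 4x180K custom design, double-stranded 60-nt probes: 5' GC cap, 34-nt variable region, 24-nt constant primer region; full probe sequence given). Purified or IVT nuclear receptor:RXRα heterodimers (3:1 NR:RXRα, mostly 270:90 nM) or homodimers were incubated for 1 h in PBS with 2% milk and no ligand, then detected with Alexa488 antibodies. Fluorescence from o1-orientation probes (~5 replicates averaged) was converted to z-scores against 500 random hg19 background probes. Variable regions are seed direct-repeat (DR0–DR5) sites, all their single-nucleotide variants and half-site ablations.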
Consider ATATGTAGGTAAAGGGTCATTCAGGTTGGTTCGC, for which the PBM binding z-score was 5.54. The sequence ATCTCTGGGTAAAAGTTCAGTGAATCCCGAGGAT had a PBM binding z-score of 1.25.

Sequence ACAATTAGTTGACTTAGGGCAACCGATACGACGC gave a PBM binding z-score of 0.376. Under ACAGACAGGCGATGAAGGTAACTCAGGCTATCAT stands -0.262; under AATACAGGGTCATCGTAGGCCAGACTACGCACAG, 5.11; under TCTATTAGTTGATGAGGGCAACCGAAACAGCGGA, 1.15. CCTACTGGGCCAAAAAGGTCACTGATGCCGATAA: the PBM binding z-score was found to be 4.5. The sequence ATCTCTAGGTAAGACTCAGTTCAGTTAAGAACGC displayed a PBM binding z-score of 1.12. The figure for CAGACTAGGTCAGGGCCAGTATAGGAGGAACGTT is -0.0309. Under TCGAGTAGGTTAGTCGGGGCGTTCAGCCAACATA stands 1.48.

CGTCAAAATTCAAGGTAACGTAACAGAAAGCAGC registered a PBM binding z-score of 0.111.

As to CCTAGTTGGTCAAGATCACACACGCTATAGGTAC, the PBM binding z-score amounted to 0.862.

For TAGCCTAGGTCTTGGGCCAGTATACCACGCGAAC, the PBM binding z-score is -0.455.

GCTAGTTCGTCAGTAAAAGGTCACACACCGGTCG registered a PBM binding z-score of 4.28. Under ATATGTAGGTTATCGGATCATTCAGTTTGCGCAT stands 1.58; under AGAATGAGGTTACCAAAGAGCAGGGAAACGCTTG, 1.05; under TCTTGTAGATAAAAGGTTAAGAAAGCCGAAGCCT, 1.2. Under CGTCCAAGGTCAGAGAGGTGAGTGAATGCCGAGT stands 4.78. As to AGAATGAGGTTACCAAAGATCAGGGTAACGCTTG, the PBM binding z-score was 1.6. Under TTACCAAGGTGAAGGCCGTTGATCCCTCTGTAGA stands -0.121; under CCTGCTAGGTCATGGTCGGCTAATCTACAGTATG, 1.57; under TCATATAGGTAATGGTGAAAGTCGAACGATATGA, 0.243. The figure for CTCGAAAGGTCGGTTGAGGTGAGTCTACGGATAA is 2.45.

CCTTACGGGTCAAGGTTATGGCACGGGTGGTACG displayed a PBM binding z-score of 3.53. In turn, CGTCTAAGTTCAACTAAGGTAACGTAAAGCACGC returned a PBM binding z-score of 4.12. Turning to ACAGACAGGTGAGTGAAGGTACCTCAGCTGGACG, the PBM binding z-score is -0.805.

In turn, TGAATGAGGTTATAGGATCAGGGAACGTTGCAAA gave a PBM binding z-score of 1.13.

TCTGCTAAGTCAGTTGGTCAGCTAACGAGCTGCC returned a PBM binding z-score of -0.514. In turn, TCCAGTTGGTCACGGAGGTCACACACGACGGGTA registered a PBM binding z-score of 5.75. Under CGTCCAAGGTCAGCAGGTCAGTGCAAGCGACGTG stands 3.93. The figure for GCGACGGGGGCATCAGCAGGTTACCATAACTTAA is 3.67. The figure for AGTCAAAGTTCACTAGGTAACGAAAGATTCAGCT is 3.25; for TGTGCTAGGTCAGTTGGTCAGCTAACGAGCTGCC it is -0.0889; for CGAACTAGGTCAGAACAGGACAGTGCAGGATGAT it is 0.787.

TTACCAAGGTGAGCTGAGGTAGTTGATCCAACTC returned a PBM binding z-score of -0.45. The figure for CCGACTGGGGCAAGGTTTCCATAACGCACAGCCA is -0.502. Under TCGAGTAGGTGAGGGGCATTCAGAATGGCGTCGA stands -0.0355; under ATCTCTAGGTAAACGTTCAGTGAATCCCGAGGAT, -0.107. Under CGTCCAAGGTCAGAGAGGTCAGTGATTGCCGAGT stands 7.23; under CTCGAAATGTCGTGCTCAGGTGAGTATACCAAAC, 0.0153.
